Assay results published in PubChem BioAssay (NCI).
About 79,000 compounds went through this panel and 15% of them were active in at least one assay; those are over-represented in the sample as a whole. Values without a mark were called inactive. Activity calls are given as the source filed them. Rule as the data show it: active = growth inhibition above about 70%; inactive = the rest. Where a SMILES comes first, the peptide text is derived from it.

Key:
[1] = NCI Yeast Anticancer Drug Screen. Data for the rad50 strain (AID 155);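 also: 0% = growth of vehicle-only cultures of the same strain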; details: S. cerevisiae rad50 strain growth inhibition; at 50.0 µM; hits give high values
How it was run: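 A DNA repair-deficient yeast mutant serves as the test organism; compound-induced growth inhibition is calculated against vehicle-treated cells.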

[2] = NCI Yeast Anticancer Drug Screen. Data for the mec2-1 strain (AID 157); details: S. cerevisiae mec2-1 strain, at 50.0 µM, hits give high values
How it was run: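 Readout is yeast growth inhibition, normalised to vehicle-treated controls, in the mec2-1 strain exposed to compound.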

[3] = NCI Yeast Anticancer Drug Screen. Data for the sgs1 mgt1 strain (AID 161);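 also: 0% = growth of cultures given vehicle only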; details: S. cerevisiae sgs1 mgt1 strain, at 50.0 µM, hits give high values
How it was run: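 Percent growth inhibition was derived by comparing compound-exposed mutant yeast with vehicle-exposed cultures. The strain carries alterations in DNA damage repair.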

[4] = NCI Yeast Anticancer Drug Screen. Data for the cln2 rad14 strain (AID 165);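 also: 0% = growth equal to vehicle treated cultures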; details: S. cerevisiae cln2 rad14 strain, at 50.0 µM, hits give high values
How it was run: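 Relative to vehicle controls, growth inhibition of compound-treated cln2 rad14 yeast was recorded.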

[5] = NCI Yeast Anticancer Drug Screen. Data for the bub3 strain (AID 167); details: S. cerevisiae bub3 mutant strain, at 50.0 µM, hits give high values
How it was run: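 Inhibition values come from growth of compound-treated mutant yeast normalised to vehicle-treated controls.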

[6] = NCI Yeast Anticancer Drug Screen. Data for the mlh1 rad18 strain (AID 175); details: S. cerevisiae mlh1 rad18 strain growth inhibition; at 50.0 µM; hits give high values
How it was run: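 Test agents were incubated with a yeast strain of defined genotype (DNA damage repair defect). Inhibition of growth was derived by comparison with vehicle-exposed cultures.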

| SMILES | growth inhibition [1] | growth inhibition [2] | growth inhibition [3] | growth inhibition [4] | growth inhibition [5] | growth inhibition [6] |
| --- | --- | --- | --- | --- | --- | --- |
| CC(=O)NC(C(=O)NC(C)C(=O)N1CCCC1C(=O)O)C(C)C (stereo not drawn) (Ac-Val-Ala-Pro-OH; configuration not given here) | 19.1% | -19.5% | -1.1% | 15.1% | 0.6% | -3.65% |
| CC(C)NC(=O)c1ccccc1S(=O)c1ccccc1C(=O)NC(C)C | -16.4% | 3.45% | 8.15% | 11.3% | 5.05% | 7.25% |
| CCc1ccc(NC(=S)NC(=O)C(C)Oc2ccccc2)cc1 (configuration not stated) | 39.5% | 21.6% | 54.7% | 15.1% | 78.8% (active) | 8.9% |
| O=C1O/C(=C(\Br)c2cccc3ccccc23)c2ccccc21 | -18.1% | -30.4% | -34% | 11.2% | -27.6% | -18.3% |
| O=C(/C(=C/c1ccc(Cl)cc1)c1ccccc1)c1ccccc1 | 9.2% | -28.4% | 6.45% | 13.9% | -21.1% | -2.75% |
| COC(=O)[C@]1(C)OP(OC)(OC)(OC)O[C@]1(C)C(=O)OC | -3.4% | -10.2% | 3.25% | -40.5% | -2.15% | -1.6% |
| Cc1cc2nc(-c3ccccc3O)[nH]c2cc1C | -14.2% | -29.9% | -5.25% | 2.1% | -29.6% | 9.35% |
| O=C(NCc1ccc2ccc3cccnc3c2n1)c1ccc[n+](Cc2ccccc2)c1 | -6.1% | -11.6% | 5.65% | 3.5% | 10.1% | 1.75% |
| Cc1c(Cl)cccc1NC(=O)c1c(Cl)c(Cl)c(Cl)c(Cl)c1C(=O)O | 7.15% | -1.35% | 8.6% | -31.7% | 0.85% | 14.1% |
| Cn1c(=O)c2ccccc2[n+]2c(-c3cccc([N+](=O)[O-])c3)csc12 | -3.9% | -15.3% | 41.5% | 25.6% | -8.85% | -9% |
| Cc1c(CCO)sc[n+]1CC(=O)c1ccccc1 | -14.5% | -19% | -3.7% | 1.55% | 2.3% | 1% |
| C#CC(C)(C)OC(=O)Nc1ccc(Cl)cc1 | 27.4% | 16.2% | -0.35% | -44.2% | 7.9% | 13.1% |
| O=C(O)c1ccccc1C(=O)OC1CC2CCC1C2 (configuration not stated) | -26.2% | -22.6% | -10.4% | 24.2% | 12.6% | 1.6% |
| CC1(C)CN(CCO)C(C)(C)CN1 | 30.6% | 16.3% | 14.9% | 15.8% | -19.8% | 2.5% |
| Cc1cccc([N+](=O)[O-])c1C | 13.7% | -10.4% | 7.3% | 23.4% | 10.8% | -15.6% |
| COC(=O)c1ccccc1N=NNc1ccc(C)c(Cl)c1 | 36.2% | 0.55% | -1.2% | -11.4% | 5.7% | 5.15% |
| CC(=O)/C(=C/N1CC(=O)NC1=S)C(=O)Nc1ccccc1 | -21.6% | -23.2% | -31.4% | -0.35% | -32.6% | 2% |
| CC1CC12OC(=O)N(c1cc(Cl)cc(Cl)c1)C2=O (configuration not stated) | 1.7% | 8.9% | 14.3% | 35.1% | -2.05% | 16.6% |
| CC(=O)NC1=C(Sc2ccc(Cl)cc2)C(=O)c2ccccc2C1=O | 56.2% | 15.8% | 18.3% | -56.4% | 19.9% | 33.2% |

| SMILES | growth inhibition [1] | growth inhibition [2] | growth inhibition [3] | growth inhibition [4] | growth inhibition [5] | growth inhibition [6] |
| --- | --- | --- | --- | --- | --- | --- |
| CC(C)/C(Cl)=N\OC(NC(=O)P(=O)(c1ccccc1)c1ccccc1)(C(F)(F)F)C(F)(F)F | 58.5% | 52.2% | 50.8% | 65.5% | 52.4% | 60.9% |
| O=C(Nc1ccn(C2OC(CO)C(O)C2O)c(=O)n1)Nc1ccn(C2OC(CO)C(O)C2O)c(=O)n1 (configuration not stated) | 22.5% | -17.6% | -4.95% | -35.8% | -1.2% | 17.6% |
| CC(C)C1NC(=O)CC(c2ccccc2)N(N=O)C1c1ccccc1 (configuration not stated) | -29.3% | -9% | -4.85% | -14.9% | -5.9% | -16.8% |
| CC[N+](C)(C)CC(O)(O)C(F)F | -28.1% | -32.7% | -17.1% | 2.25% | -26.8% | -16.2% |
| C[N+]1(C)CCCC(CO)(c2ccccc2)CC1 (configuration not stated) | 10.2% | 13% | 3.3% | -15.5% | 14.9% | 7.7% |
| O=C(O)c1ccc2ccc(F)cc2c1Cc1ccccc1 | -4.15% | -10.2% | 12.9% | 8.3% | -1.4% | -16.5% |
| c1ccc2c(-c3cnc(-c4ccc(-c5ncc(-c6cccc7ccccc67)o5)cc4)o3)cccc2c1 | -14.9% | -2.45% | 0.5% | -52.6% | -1.1% | -16.4% |
| COc1ccccc1N=NNc1ccc(S(=O)(=O)NC(C)=O)cc1 | 14.9% | -28.5% | -1.1% | -0.6% | -15% | 0.55% |
| COc1ccc(C(=O)c2ccccc2)c(O)c1 | 13.1% | 1.8% | -10.6% | 4.95% | 0.55% | 6.9% |
| NS(=O)(=O)/C=C(\Cl)c1ccccc1 | 1.7% | 2.15% | 2.95% | -16.6% | 12.2% | -0.55% |
| CCC1C(C#N)=C(O)NC(O)=C1C#N | 25.8% | 6.1% | 11.8% | 8.6% | 19.2% | -1.65% |
| CN(C)c1ccc(C2(c3ccc(N(C)C)cc3)NNC(=O)c3ccccc32)cc1 | 17.2% | 7.95% | 9.35% | 12.7% | 21.1% | -0.3% |
| Cc1onc(-c2ccccc2)c1NC(=O)OCc1ccc(-c2cc(C(F)(F)F)cc(C(F)(F)F)c2)o1 | -0.4% | -14.9% | -2.65% | 9.7% | 4.4% | 11.8% |
| CCCCSC(N)=O | -1.5% | 0% | -15.1% | 10.7% | 17.3% | 11.2% |
| O=C1C(Cl)N(c2ccc(Cl)cc2Cl)C1c1c[nH]c2ccccc12 (configuration not stated) | -14.4% | -13.9% | -16.7% | 3.05% | 2.95% | -20.4% |
| O=C(O)CSCc1cc2c(O)c(c1)Cc1cc(CSCC(=O)O)cc(c1O)Cc1cc(CSCC(=O)O)cc(c1O)Cc1cc(CSCC(=O)O)cc(c1O)C2 | -6.9% | -5.6% | -6.55% | 14.7% | 43.8% | -0.1% |
| O=NN(CCCl)C(=O)N(C1CCCCC1)C1CCCCC1 | 8.5% | -3.95% | 12.1% | 3.35% | 5% | 27.7% |
| Cc1nc(-n2nc(-c3ccccc3)cc2-c2ccccc2)sc1C(=O)/C=C/c1ccc(Cl)c(Cl)c1 | 53.2% | 4.55% | 6.8% | 21.1% | 22.4% | 12.8% |
